Screening data (PubChem BioAssay)
The list is not random: actives were taken first. Their share in the collection is about 1.1%.
MazF activator = increases E. coli MazEF RNase cleavage of RNA; P0AE70; AID 504720; hit rate 0.32% among 350,000; activation, % at 20 µM; FAM/BHQ RNA-DNA oligo cleavage fluorescence, 5 h; in the data active = activation above about 50%
Target sequence (P0AE70 whole entry, looked up): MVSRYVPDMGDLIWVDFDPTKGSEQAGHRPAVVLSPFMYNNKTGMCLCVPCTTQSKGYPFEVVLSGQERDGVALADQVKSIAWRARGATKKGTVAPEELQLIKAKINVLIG
PrPC TRFRET = reduces human prion protein on the cell surface. P04156. cell surface PrPC, TR-FRET read-out. inhibition, % at 13.8 µM. hit rate 0.43% among 370,000. AID 720596; in the data active = inhibition above about 24%; also: 0% = median of the test wells and 100% = reference compound wells
BJeLR lethal = kills HRASV12-expressing BJeLR cells; BJeLR (HRASV12) viability, CellTiter-Glo ATP luminescence, 48 h; inhibition, % (test concentration not listed); hit rate 0.17% among 300,000; in the data active = inhibition above about 50%
PrP 5UTR inh = inhibition of PrP 5' UTR reporter expression; cell-based PrP 5' UTR mRNA reporter, plate reader; inhibition, % (test concentration not listed); hit rate 0.35% among 340,000; AID 488862; in the data active = inhibition above about 52%; also: 0 = median of the neutral control wells
An asterisk follows results filed as active; / = not tested or not shown; + = active, no number.

SMILES	MazF activator	PrPC TRFRET	BJeLR lethal	PrP 5UTR inh
CC(=O)n1cc(N(C(=O)CCl)c2ccc(C)cc2)c2ccccc21	1	-5	84*	-9
O=[N+]([O-])c1ccc(NN=Cc2cccc3ccccc23)nc1	123*	0	/	-36
CCOc1ccc(-n2nc3ccc(NC(=O)c4ccc5c(c4)OCCO5)cc3n2)cc1	59*	-3	9	-25
CC[C@]12c3[nH]c4ccc(Cl)cc4c3CCN1C(=O)[C@@H](CC(=O)NCCCN(C)C)C[C@@H]2C(=O)N1CCN(C(=O)C2CC2)CC1	9	1	/	-18
COc1cc2c(C#N)c(N3CCc4ccccc4C3)nc(N)c2c(N)n1	62*	0	2	-8
COc1ccc(OCC(=O)N/N=C(\C)CC(=O)Nc2ccc(OC)cc2[N+](=O)[O-])cc1	5	6	0	-15
O=C(O)c1ccc(NC(=O)c2cccc(S(=O)(=O)Nc3ccc(C(=O)O)cc3)c2)cc1	8	-8	-5	-5
CC(C)c1ccc(C2C3=C(COC3=O)Nc3cc4c(cc32)OCO4)cc1 (stereo not drawn)	12	17	58*	51
COc1ccc(NC(=O)CN(C)S(=O)(=O)c2ccc3[nH]c(=O)oc3c2)cc1	-31	1	56*	-9
COc1ccc(O)c(C2=Nc3ccccc3N=C(c3ccco3)C2)c1	20	0	0	-8
CCOc1ccc(-n2c(SCc3cccc4ccccc34)nnc2-c2ccc(C)cc2)cc1	/	2	/	/
COC(=O)C1CN(Cc2cn(Cc3ccc(C)cc3)nn2)CCS(=O)(=O)N1Cc1ccc(OC)cc1 (stereo not drawn)	/	2	/	/
Cc1ccc(CN2CCCCC(NC(=O)Nc3cccc(F)c3)C2=O)cc1 (stereo not drawn)	/	21	/	/
COc1ccccc1/C=C1\SC(=S)N(CCC(=O)NC2=NCCS2)C1=O	172*	-4	4	-4
CCN1C=C(Cc2ccc(F)cc2)C2=C(C1)C(c1ccc(F)cc1)C(C#N)=C(N)O2 (stereo not drawn)	77*	-7	0	2
CN[C@H]1C[C@H]2O[C@@](C)([C@H]1OC)n1c3ccccc3c3c4c(c5c6ccccc6n2c5c31)C(=O)NC4	/	/	107*	/
CC1CCN(c2ccc3c(c2)S(=O)(=O)c2cccc(C(=O)NCc4cccc(F)c4)c2C3=O)CC1	97*	-11	/	-7
CC1CC(=O)N(c2ccc(NCc3ccc(Cl)cc3)c([N+](=O)[O-])c2)C1=O (stereo not drawn)	214*	-13	-7	-15
COc1ccc(/C=C2/SC(c3ccc(C)cc3)=NC2=O)cc1OC	-1	-13	2	-23
O=[N+]([O-])c1c(Nc2ccccn2)cc(Cl)c2nonc12	-20	-8	112*	-17
Cc1[nH]nc2c1C(c1cccc(C(F)(F)F)c1)NC2=O (stereo not drawn)	/	-1	/	/
COC(=O)C[C@@H]1CC[C@H]2[C@@H](COc3ccc(NC(=O)Nc4ccccc4)cc3C(=O)N2C)O1	/	3	/	/
COC(=O)c1cc2c(c3c4cc(F)ccc4n(S(=O)(=O)c4ccc(C)cc4)c13)C(=O)N(C)C2	/	-1	/	/
CC1CN(c2nc3ccccc3nc2SCC(=O)N2CCN(S(=O)(=O)c3ccc(F)cc3)CC2)CC(C)O1 (stereo not drawn)	/	-9	/	/
Cn1nc([N+](=O)[O-])nc1Sc1nnc(-c2ccccc2)o1	11	7	56*	-28
SMILES	MazF activator	PrPC TRFRET	BJeLR lethal	PrP 5UTR inh
COc1cc(OC)c(-c2cc(C(=O)O)ccc2OC)c(OC)c1	+	0	8	-19
CCCOc1ccc(NC(=O)CC2C(=O)N(C)C(=S)N2Cc2cccs2)cc1 (stereo not drawn)	97*	6	7	-17
COc1cc2c3nnc(-c4ccc(F)cc4)c-3cn(Cc3ccc(C)cc3)c2cc1OC	-6	-9	36	5
Nc1cc(Cl)cc2c1-c1ccc(Cl)cc1C2	65*	2	/	-30
COc1ccc(N=c2oc3c(OC)cccc3cc2C(=O)NCc2ccco2)c(OC)c1	65*	/	-10	-6
CCCCC(=O)NC(c1ccc(C(C)C)cc1)c1ccc2cccnc2c1O (stereo not drawn)	-1	13	54*	38
Cc1cccc(NC(=S)N/N=C/c2cccc([N+](=O)[O-])c2)c1	58*	/	10	-26
N#Cc1cccc(NC(=O)OC2CC3CC2[C@H]2CCCCN2[C@H]3Cc2ccccc2)c1 (stereo partly drawn)	/	-5	/	/
COC(=O)Cc1c(C)c2ccc(OCC(C)=O)c(C)c2oc1=O	0	7	-4	-44
N#CC(C#N)=Cc1ccc(-c2ccccc2F)o1	149*	5	/	-29
COc1cccc(C=NNC(=S)NC2CC3CCC2C3)c1O (stereo not drawn)	/	-5	/	/
C[C@H](O)[C@@H]1C(=O)N2CCc3c([nH]c4c(-c5ccccc5)cccc34)[C@@H]2C[C@@H]1N(C)C(=O)c1ccco1	/	-9	/	/
N#C/C(=C\c1cccs1)C(=O)c1ccccc1Cl	-3	10	63*	/
CC1=CC2=C(C=O)C(=O)C(C)(O)C(O)C2=CO1 (stereo not drawn)	242*	-5	/	/
COC(=O)C1=C(C)N(Cc2cccc(C(F)(F)F)c2)C(=NCc2cccc(C(F)(F)F)c2)NC1c1ccc(Cl)cc1 (stereo not drawn)	/	-1	/	/
C=CC[C@@H]1NN2C(=O)[C@@H](C)[C@@H]3c4ccccc4C=NN3[C@@H]2c2ccccc21	/	-9	/	/
Cc1ccc(NC(=O)CN2C(=O)S/C(=C/c3ccc(-c4cc(C(=O)O)ccc4C)o3)C2=O)cc1C	75*	-1	-8	0
COc1cc(/C=C2\SC(c3ccc(C)cc3)=NC2=O)cc(OC)c1OC	102*	/	2	-26
N#CC(C(=O)NCc1ccco1)c1nc2ccccc2nc1N1CCOCC1 (stereo not drawn)	-5	-3	-4	-11
CCOC(=O)C1=CN(Cc2cccc(F)c2)S(=O)(=O)N(C)C1c1cccc(OC)c1 (stereo not drawn)	50*	11	/	-19
O=C(NCc1ccccc1)[C@H]1CCCN1C(=O)[C@H]1CCCN1C(=O)c1ccc(Cl)cc1	/	0	/	/
Cc1cc2ccccc2n1CCNC(=O)C(C)C	-20	5	4	31
CN(C)c1ccc(C(=O)NCC2CCN(C(=O)C(=O)c3cccs3)CC2)cc1	/	13	/	/
Cc1cc(C(=O)NNC(=O)Nc2ccc(Cl)cc2)no1	5	1	-3	-27
COC(=O)C1=C(C)N(Cc2cccc(C(F)(F)F)c2)C(=NCc2ccc(OC)cc2)NC1c1cccc(C(F)(F)F)c1 (stereo not drawn)	/	-7	/	/
COc1cccc(-n2nnc3c(=O)n(Cc4c(F)cccc4Cl)cnc32)c1	90*	2	5	-23
Cc1ccc(-c2cc(-c3ccc(C)cc3)[n+](-c3ccc(C(=O)[O-])cc3)c(-c3ccc(C)cc3)c2)cc1	20	-21	78*	-1
COC(=O)C1=C(C)N(Cc2ccccc2C(F)(F)F)C(=NCc2cc(OC)c(OC)c(OC)c2)NC1c1ccccc1 (stereo not drawn)	/	3	/	/
